Laboratory results taken from PubChem BioAssay.
The source made the active and inactive calls.

Legend:
[1] = small molecules captured by biotinylated probe aFSTL3 – biochemical, small-molecule microarray, fluorescence 635/667, stem cell growth factor project, primary screen (AID 1064); conditions: higher = more signal;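 note: measures binding of the biotinylated anti-FSTL3 antibody to printed compounds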
[2] = binders from COS7 lysate, DM2A8 probe, primary screen, torsin A project, cell lysate, small-molecule microarray, fluorescence 635/667 (AID 1065); conditions: higher = more signal, COS7 lysate expressing mutant human TOR1A
[3] = small molecules captured by biotinylated probe aFGF2 – biochemical, small-molecule microarray, fluorescence 635/667, stem cell growth factor project, primary screen (AID 1067); conditions: higher = more signal;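 note: measures binding of biotinylated aFGF2 protein to printed compounds on slides; z-score merges feature fluorescence and signal-to-noise across triplicate slides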
[4] = small molecules captured by biotinylated probe aFGF10 – biochemical, small-molecule microarray, fluorescence 635/667, stem cell growth factor project, primary screen (AID 1071); conditions: higher = more signal;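 note: score merges 667 nm spot intensity and signal to noise from triplicate slides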
[5] = target: Neurogenic locus notch homolog protein 2 (Homo sapiens) (UniProt Q04721); test: small molecules binding Notch2 protein – biochemical, small-molecule microarray, 635 nm fluorescence, stem cell growth factors, primary screen (AID 1073); conditions: higher = more signal
Sequence of Neurogenic locus notch homolog protein 2 (Homo sapiens) (Q04721 whole entry, looked up, canonical isoform): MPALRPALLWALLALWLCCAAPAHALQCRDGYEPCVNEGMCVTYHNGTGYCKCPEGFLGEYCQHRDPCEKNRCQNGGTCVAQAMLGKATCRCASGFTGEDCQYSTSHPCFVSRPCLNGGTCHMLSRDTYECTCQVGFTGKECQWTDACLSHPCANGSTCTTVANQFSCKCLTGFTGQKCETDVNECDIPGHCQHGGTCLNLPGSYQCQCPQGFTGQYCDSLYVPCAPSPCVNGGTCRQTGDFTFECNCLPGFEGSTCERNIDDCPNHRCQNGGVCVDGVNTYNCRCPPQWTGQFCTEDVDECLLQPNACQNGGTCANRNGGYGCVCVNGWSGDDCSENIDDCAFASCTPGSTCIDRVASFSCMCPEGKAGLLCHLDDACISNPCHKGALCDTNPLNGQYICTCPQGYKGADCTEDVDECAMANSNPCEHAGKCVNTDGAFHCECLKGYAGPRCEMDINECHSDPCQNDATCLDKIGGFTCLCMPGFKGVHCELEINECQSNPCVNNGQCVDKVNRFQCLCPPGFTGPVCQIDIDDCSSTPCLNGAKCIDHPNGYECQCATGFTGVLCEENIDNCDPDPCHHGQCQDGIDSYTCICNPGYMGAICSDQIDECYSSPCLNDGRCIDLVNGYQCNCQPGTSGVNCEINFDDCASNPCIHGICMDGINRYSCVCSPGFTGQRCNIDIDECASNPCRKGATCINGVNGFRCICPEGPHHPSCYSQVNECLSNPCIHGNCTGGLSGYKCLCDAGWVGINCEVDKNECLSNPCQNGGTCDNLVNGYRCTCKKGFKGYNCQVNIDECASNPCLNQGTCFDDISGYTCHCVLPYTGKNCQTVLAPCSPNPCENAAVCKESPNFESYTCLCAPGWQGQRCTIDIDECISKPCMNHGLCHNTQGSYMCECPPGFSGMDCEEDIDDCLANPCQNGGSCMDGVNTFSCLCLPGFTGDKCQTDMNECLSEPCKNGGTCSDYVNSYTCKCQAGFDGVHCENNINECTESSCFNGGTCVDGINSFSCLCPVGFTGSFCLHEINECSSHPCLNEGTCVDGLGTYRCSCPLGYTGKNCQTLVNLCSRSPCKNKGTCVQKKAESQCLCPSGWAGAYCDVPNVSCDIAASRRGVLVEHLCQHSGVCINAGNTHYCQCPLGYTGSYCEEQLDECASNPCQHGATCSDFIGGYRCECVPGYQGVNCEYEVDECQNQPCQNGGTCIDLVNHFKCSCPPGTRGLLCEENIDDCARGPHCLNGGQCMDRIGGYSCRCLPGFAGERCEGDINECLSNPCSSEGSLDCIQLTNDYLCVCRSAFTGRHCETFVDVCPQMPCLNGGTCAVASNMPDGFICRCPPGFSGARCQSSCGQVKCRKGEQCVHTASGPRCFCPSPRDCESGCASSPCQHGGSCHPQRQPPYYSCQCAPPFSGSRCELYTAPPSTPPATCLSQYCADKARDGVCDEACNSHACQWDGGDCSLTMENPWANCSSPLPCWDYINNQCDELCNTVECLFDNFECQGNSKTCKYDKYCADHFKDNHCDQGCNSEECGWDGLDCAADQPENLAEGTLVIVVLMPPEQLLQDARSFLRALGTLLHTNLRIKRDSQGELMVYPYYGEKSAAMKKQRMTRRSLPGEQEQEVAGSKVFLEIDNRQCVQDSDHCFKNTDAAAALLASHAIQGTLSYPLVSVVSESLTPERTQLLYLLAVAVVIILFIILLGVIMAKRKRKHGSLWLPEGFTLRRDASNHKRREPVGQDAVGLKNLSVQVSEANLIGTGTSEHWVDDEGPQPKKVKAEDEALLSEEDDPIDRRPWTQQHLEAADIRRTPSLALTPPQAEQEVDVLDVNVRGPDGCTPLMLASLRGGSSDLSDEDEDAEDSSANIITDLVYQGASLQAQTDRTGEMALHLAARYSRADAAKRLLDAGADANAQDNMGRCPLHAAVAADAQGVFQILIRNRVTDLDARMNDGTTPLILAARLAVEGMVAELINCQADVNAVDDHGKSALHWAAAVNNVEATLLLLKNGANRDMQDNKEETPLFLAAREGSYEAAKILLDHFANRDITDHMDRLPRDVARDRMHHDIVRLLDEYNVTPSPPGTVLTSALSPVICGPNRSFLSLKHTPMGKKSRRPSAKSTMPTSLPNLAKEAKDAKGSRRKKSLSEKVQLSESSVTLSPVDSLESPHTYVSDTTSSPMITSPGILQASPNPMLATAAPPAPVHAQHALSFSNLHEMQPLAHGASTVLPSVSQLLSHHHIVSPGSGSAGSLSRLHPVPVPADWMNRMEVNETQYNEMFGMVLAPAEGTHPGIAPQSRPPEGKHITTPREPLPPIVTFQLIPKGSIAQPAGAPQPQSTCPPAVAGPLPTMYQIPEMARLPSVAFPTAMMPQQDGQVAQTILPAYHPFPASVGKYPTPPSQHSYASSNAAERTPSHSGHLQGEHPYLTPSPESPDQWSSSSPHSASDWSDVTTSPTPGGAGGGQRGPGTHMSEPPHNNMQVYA

[6] = target: Pro-neuregulin-1, membrane-bound isoform (Homo sapiens) (UniProt Q02297); test: small molecules binding neuregulin-1 protein – biochemical, small-molecule microarray, fluorescence 635/667, psychiatric disease protein project, primary screen (AID 1075); conditions: NRG1 binding, 635 nm fluorescence, higher = more signal;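 note: score combines 667 nm spot fluorescence with signal to noise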
Sequence of Pro-neuregulin-1, membrane-bound isoform (Homo sapiens) (Q02297 whole entry, looked up, the tested form may be a part, canonical isoform): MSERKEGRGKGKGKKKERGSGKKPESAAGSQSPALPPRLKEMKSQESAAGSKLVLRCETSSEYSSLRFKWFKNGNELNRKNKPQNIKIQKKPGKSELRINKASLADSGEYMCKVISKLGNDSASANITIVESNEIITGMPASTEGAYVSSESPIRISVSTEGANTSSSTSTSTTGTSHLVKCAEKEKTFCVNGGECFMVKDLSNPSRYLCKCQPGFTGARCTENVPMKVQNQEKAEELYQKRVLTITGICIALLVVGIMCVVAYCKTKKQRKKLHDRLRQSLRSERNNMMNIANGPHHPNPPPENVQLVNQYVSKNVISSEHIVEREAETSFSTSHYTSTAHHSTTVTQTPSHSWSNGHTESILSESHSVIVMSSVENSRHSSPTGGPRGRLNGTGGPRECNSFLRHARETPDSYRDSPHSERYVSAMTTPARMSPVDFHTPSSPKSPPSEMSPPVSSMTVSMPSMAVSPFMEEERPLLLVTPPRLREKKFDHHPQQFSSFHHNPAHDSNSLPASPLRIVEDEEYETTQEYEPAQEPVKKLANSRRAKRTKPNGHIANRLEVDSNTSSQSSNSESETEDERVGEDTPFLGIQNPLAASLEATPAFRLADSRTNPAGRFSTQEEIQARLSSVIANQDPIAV

[7] = test system: Neuregulin-1 EGF-like domain; test: small molecules binding NRG1 EGF domain – biochemical, small-molecule microarray, 635 nm fluorescence, primary screen (AID 1081); conditions: higher = more signal;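 note: binding of the protein to compounds printed on small-molecule microarray slides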
[8] = FRG1 expression reporter modulators in myotubes – cell-based, C2C12 myotubes, firefly/Renilla luciferase, luminescence, FRG1 inhibition for FSHD, primary screen (AID 1084); conditions: FRG1 promoter luciferase, higher = more signal, called active from +8 up or from −8 down
[9] = small molecules captured by biotinylated probe aFST – biochemical, small-molecule microarray, fluorescence 635/667, stem cell growth factor project, primary screen (AID 1086); conditions: higher = more signal;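 note: score merges 667 nm fluorescence with signal-to-noise of each printed compound spot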
[10] = binders of probe aHhip on microarray, primary screen, stem cell growth factor project, biochemical, small-molecule microarray, fluorescence 635/667 (AID 1087); conditions: higher = more signal;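 note: score merges spot fluorescence at 667nm with spot signal to noise ratio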

Row | SMILES | composite z-score [1] | composite z-score [2] | composite z-score [3] | composite z-score [4] | composite z-score [5] | composite z-score [6] | composite z-score [7] | z-score [8] | composite z-score [9] | composite z-score [10]
1 | CCOC(=O)C1=CCN(S(=O)(=O)c2ccc(C)cc2)C1c1ccccc1 (stereo not given) | -0.0137 | 0.229 | -0.0232 | 0.535 | 1.5 | 1.44 | 1.2 | -0.158 (inactive) | 0.439 | 0.113
2 | C=CCC(OC(C)=O)[C@@H]1[C@@H](N(Cc2ccc(-c3cccc(C(F)(F)F)c3)o2)C(=O)c2ccc(C)cc2)c2cc(OCCCO)ccc2N1C(=O)Cc1ccc(OC)cc1 (stereo not given in full) | 0.002 | -0.315 | -0.0639 | 0.0732 | -0.489 | -0.0798 | -0.986 | -0.287 (inactive) | 0.382 | 0.0373
3 | COCCOC(=O)N1C(=O)[C@@]2(c3cc(C#CCC(C(=O)OC)C(=O)OC)ccc31)[C@H](c1ccc(O)cc1)N1[C@H](c3ccccc3)[C@H](c3ccccc3)OC(=O)[C@H]1[C@@H]2C(=O)NC[C@H](O)c1ccccc1 | -0.32 | 0.63 | 0.0521 | 0.144 | 0.147 | 1.12 | 1.04 | 1.15 (inactive) | 0.169 | 0.0749
4 | COC(=O)[C@@]1(Cc2ccc(OC)cc2)[C@H]2c3cc(C(=O)N4CCCC4)n(Cc4ccc(OC(F)(F)F)cc4)c3C[C@H]2CN1C(=O)c1ccccc1 | 0.572 | -1.05 | 0.225 | 0.703 | 1.74 | 1.39 | 0.283 | 0.612 (inactive) | 1.28 | 0.113
5 | C=C(CCCC)C(=O)CC[C@@H](OC(=O)c1cccnc1)c1ccc(OCCO)cc1 | -0.449 | 0.887 | -0.0894 | 0.681 | 0.214 | 0.89 | 1.19 | 0.84 (inactive) | 0.204 | -0.0645
6 | [N-]=[N+]=Nc1ccccc1C[C@]1(C(=O)O)N=C(c2ccc(OCCCO)cc2)O[C@H]1c1ccccc1N=[N+]=[N-] | 0.951 | 0.618 | 0.0857 | 0.619 | 1.23 | 1 | 1.04 | -1.57 (inactive) | 0.992 | 0.543
7 | COCCCNC(=O)[C@@]1(c2ccc([N+](=O)[O-])cc2)CC(=O)N(C(C)C)[C@@H]1c1ccc(CO)cc1 | 0.135 | -0.169 | -0.059 | -0.0621 | -0.588 | -0.714 | 0.539 | 0.195 (inactive) | 0.116 | 0.526
8 | COCCOC(=O)N1C(=O)[C@@]2(c3cc(C#CCC(C(=O)OC)C(=O)OC)ccc31)[C@H](c1ccc(OCCO)cc1)N1[C@H](c3ccccc3)[C@H](c3ccccc3)OC(=O)[C@H]1[C@@H]2C(=O)Nc1nc2ccccc2s1 | -0.0598 | 0.215 | -0.17 | 0.383 | 1.22 | -0.0762 | 1.23 | 4.65 (inactive) | 0.524 | -0.148
9 | C=CCN1C(=O)[C@]2(O[C@H](CCO)[C@@H]([Si](C)(C)c3ccc(OC)cc3)[C@@H]2C)c2cc(N3C(=O)COc4ccccc43)ccc21 | 0.174 | -0.142 | -0.0597 | 0.606 | 0.248 | 0.966 | 0.698 | -0.998 (inactive) | -0.0347 | -0.297
10 | C=CCNC(=O)[C@H]1[C@@H]2C(=O)O[C@@H](c3ccccc3)[C@@H](c3ccccc3)N2[C@@H](c2ccc(OCCO)cc2)[C@]12C(=O)N(C(=O)OCCOC)c1ccc(C#Cc3ccc(OC)cc3)cc12 | 0.0886 | 0.91 | -0.0252 | 0.713 | 0.897 | 0.671 | 1.12 | 0.0138 (inactive) | 0.111 | -0.335
11 | COC(=O)C1=CC(CCCO)=CC(C)N(Cc2cccc(OC(F)(F)F)c2)C=C1C(=O)OC (stereo not given) | -0.385 | -0.383 | -0.0667 | 0.157 | 0.412 | 2.05 | 1.21 | -0.181 (inactive) | 0.577 | -0.0994
12 | O=c1cccc(-c2ccc(F)cc2)o1 | -0.227 | -0.0321 | -0.0455 | 0.255 | 0.607 | -0.219 | 1.08 | 0.855 (inactive) | 0.552 | 0.643
13 | [N-]=[N+]=NCc1ccccc1[C@@H]1OC(c2ccc(OCCCO)cc2)=N[C@]1(Cc1ccccc1N=[N+]=[N-])C(=O)N1CCCCC1 | -0.0244 | 1.17 | -0.0599 | 0.227 | 1.55 | 1.16 | 1.23 | -0.878 (inactive) | 0.882 | 0.38
14 | COCCOC(=O)N1C(=O)[C@@]2(c3cc(C#CCC(C(=O)OC)C(=O)OC)ccc31)[C@H](C(=O)NC[C@H](O)c1ccccc1)[C@H]1C(=O)O[C@H](c3ccccc3)[C@H](c3ccccc3)N1[C@@H]2c1ccc(O)cc1 | -0.0562 | 0.498 | -0.0647 | 0.954 | 0.269 | 1.01 | 1.28 | -0.81 (inactive) | 1.04 | 0.213
15 | CN(C)C(=O)[C@@]1(CCC(=O)OC(C)(C)C)N=C(c2ccc(OCCCO)cc2)O[C@H]1c1ccccc1CN=[N+]=[N-] | -0.0162 | 1.01 | 0.0408 | 0.39 | 1.06 | 1.92 | 1.28 | -0.119 (inactive) | 0.717 | 0.0373
16 | C=CCC(OC(C)=O)[C@@H]1[C@@H](N(Cc2cc3ccccc3o2)C(=O)c2ccc(-c3ccccc3)cc2)c2cc(OCCCO)ccc2N1C(=O)Cc1ccc(OC)cc1 (stereo not given in full) | -0.0413 | -0.183 | -0.0002 | 0.248 | 0.0777 | 0.0526 | -0.353 | -0.802 (inactive) | 0.331 | -0.189
